# From PubChem
# Pf growth 96h – P. falciparum growth inhibition at 96 hour, primary screen for plastid delayed-death inhibitors. Potency, µM (titrated, usually from 28.7 µM), without a hit: top-dose activity change, negative = inhibition, hits mostly inhibitors. hit rate 6.9% among 320,000. P. falciparum luciferase reporter growth, 96 h. AID 504834; further: potency means the concentration at half of the fitted maximal effect; on the % scale 0 is the no-effect control and ±100 the full control effect
#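 Infected RBCs, 2% Hct / 0.05% parasitemia final; luciferase-reporter P. falciparum; cpd 96 h, 37 C, 5% CO2; luciferase detection reagent; luminescence.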
# Shiga inhibitor – blocks Shiga toxin action in Vero cells | AID 2315 | Vero cells, Shiga toxin protein synthesis inhibition reporter | inhibition, % at 38.7 µM | hit rate 9.2% among 290,000; in the data active means inhibition mostly above about 28%, no sharp cut-off; inactive means mostly below about 43%; further: 0% is about no effect
# HCMV inh – blocks human cytomegalovirus replication. HFF cells, HCMV-luciferase reporter, 72 h; hits give low values. hit rate 4.5% among 410,000. activity change, negative = inhibition, % at 57.5 µM. AID 1259415; in the data active means activity change below about -60%; inconclusive means no clear call, values can overlap the other calls; inactive means above about -39%; further: on the % scale 0 is the no-effect control and ±100 the full control effect
#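 Human foreskin fibroblasts infected with luciferase-reporter HCMV at MOI 1 PFU/cell, compounds at two doses. Luciferase measured 72 h post infection; normalized to buffer-only basal and Salinomycin (10uM) controls.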
# Pf growth 48h – P. falciparum growth inhibition at 48 hours (one generation); Potency, µM (doses to about 28.7 µM), without a hit: at the top dose activity change, negative = inhibition, most hits filed as inhibitors; P. falciparum luciferase growth in erythrocytes, 48 h; hit rate 5.9% among 310,000; further: potency means the concentration at half of the fitted maximal effect; on the % scale 0 is the no-effect control and ±100 the full control effect
#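 Here the parasites carry a stable luciferase gene and grow inside erythrocytes in Albumax-based RPMI medium with compound for one erythrocytic cycle. Activity is scored as loss of luminescent signal.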
# CHX counter – counter-screen for Shiga toxin inhibitors: cycloheximide protein synthesis inhibition | max response, % | cell reporter, cycloheximide protein synthesis inhibition counterscreen | hit rate 12% among 300,000 | AID 2314; in the data active means max response mostly above about 13%, no sharp cut-off; inactive means mostly below about 14%; further: read at 38.3 µM for the half of the compounds with a filed dose; 0% is about no effect
# Active calls of the source: *; i = inactive; ? = inconclusive; / = no result shown. In the library only some 20% were active in any assay of this set; here they are far more common. Unless noted, the call rests on the fitted dose curve; in most records, active means well fitted inhibition curve with a large enough effect; inconclusive means small, poorly fitted or top-dose-only effect, or another doubt; inactive means no such curve, though single readings can be large or run the other way.
SMILES,Pf growth 96h,Shiga inhibitor,HCMV inh,Pf growth 48h,CHX counter
CCOc1ccc(CCNC(=O)CCc2c(C)nc3c(c(C)nn3-c3ccccc3)c2C)cc1OCC,/,/,11,/,/
COc1ccc(NC(C)=O)cc1NC(=O)c1cccn(Cc2ccccc2)c1=O,/,/,1,/,/
CCOC(=O)C1=C(CSc2nc3ccccc3s2)NC(=O)NC1c1cc(C)ccc1C (configuration not stated),9.3µM*,20,?,?,17
CSc1nc(Nc2ccc(Cl)cc2)c(C#N)c(=O)[nH]1,-11%,/,48,23%,-2
Cc1cccc(CN2C(=O)N(c3ccc(C(C)C)cc3)S(=O)(=O)c3ccccc32)c1,/,/,-69*,/,/
CN(c1ccccc1)S(=O)(=O)c1ccc(C(=O)Nc2nnc(-c3ccco3)o2)cc1,7.4µM*,-4,-95*,?,-3
CC1(C)CC2(CCO1)OC(=O)CC2C(=O)Nc1ccc(Cl)cc1[N+](=O)[O-] (configuration not stated),52%,-7,2,60%,-3
COc1ccc(Cc2c(-c3ccc(F)cc3)nc3ccc(Cl)cn23)c(C)c1,/,/,49,/,/
CC(=O)Nc1ccc(Nc2nc(-c3ccccc3)nc3ccccc23)cc1,-7%,39,-94*,-48%,18
CN(C(=O)COc1ccc(Cl)cc1Cl)c1nnc(C23CC4CC(CC(C4)C2)C3)s1,13µM*,-10,17,?,-5
COc1cccc(C(=O)Oc2ccc(/C=N/Nc3ccc(C(=O)O)cc3)cc2OC)c1,28%,/,93,0%,33*
CC(=O)N/C(=C\c1ccc(Cl)cc1)C(=O)O,5%,6,2,2%,-1
CCCc1[nH]n(-c2nc3ccccc3s2)c(=O)c1C=NCC1CCCO1 (configuration not stated),/,7,54,?,24*
CCOC(=O)N1CCC(n2c(SCC(=O)NCc3ccco3)nc3ccsc3c2=O)CC1,?,9,/,13µM*,0
COCC(=O)N1CCC(Oc2ccc(C(=O)NCCCn3cccn3)cc2)CC1,22%,-2,-29,-28%,3
Cc1noc(C)c1CSCC(=O)Nc1nnc(CC(C)C)s1,0%,10,21,-7%,-1
Cc1cc(/C=N\NC(=O)COc2cccc3cccnc23)c(C)n1-c1ccccc1,6.6µM*,64*,?,?,31*
O=C(c1ccccc1)C1C(=O)c2ccccc2C1=O,14%,-7,11,0%,1
O=C(CSc1c2c(nc3cc(Cl)ccc13)CCCC2)N1CCN(c2ccccc2F)CC1,/,/,-31,/,/
Cc1onc(-c2c(Cl)cccc2Cl)c1CO/N=C(\C#N)c1c(Cl)cccc1Cl,?,3,?,15µM*,10
CCCCCn1nc(C(=O)OCc2nc(N)nc(Nc3ccccc3)n2)c2ccccc2c1=O,/,/,12,/,/
COc1ccc(CNC(=O)c2c(Nc3ccccc3C)sc(C(=O)c3ccccc3)c2N)cc1,/,/,-37,/,/
CCCc1cc(=O)oc2c(C)c(O[C@@H]3O[C@H](CO)[C@@H](O)[C@H](O)[C@H]3O)ccc12,28%,0,-66*,39%,1
O=C1CC(/C=C/c2ccccc2)(C(=O)NC2CCCC2)N1c1ccc(S(=O)(=O)N2CCCC2)cc1 (configuration not stated),10%,-16,-27,-15%,5
O=C(Nc1ccc2c(c1)OCO2)N1CCN(c2ccccc2Cl)CC1,-11%,85*,-21,/,52*
SMILES,Pf growth 96h,Shiga inhibitor,HCMV inh,Pf growth 48h,CHX counter
O=C(c1cc(COc2cccc(C(F)(F)F)c2)on1)N1CCC(c2ccncc2)CC1,?,-16,/,6%,-4
COc1ccc(N2CCN(C(=O)NCc3noc4ccccc34)CC2)cc1,/,/,-4,/,/
c1ccc(COc2cccc(-c3cc4nc(NCc5ccc6c(c5)OCO6)ccn4n3)c2)cc1,/,/,22,/,/
CCc1nn(CC(=O)NC(C)CC)c(=O)c2cc3c(OC)cccc3n12 (configuration not stated),/,/,-24,/,/
CCCc1cc(=O)oc2cc(O[C@@H]3O[C@H](CO)[C@@H](O)[C@H](O)[C@H]3O)ccc12,2%,-15,?,-1%,-3
Cc1ccc(C(=O)O)cc1NC(=O)CN1C(=O)C2C3c4ccccc4C(Br)(c4ccccc43)C2C1=O (configuration not stated),?,-13,-35,2%,-2
Cc1cccc(NCCNc2cccc(C)c2)c1,57%,25,80,4%,18*
Fc1ccc(-c2nn3c(C4COc5ccccc5O4)nnc3s2)cc1 (configuration not stated),?,6,-23,12%,-2
COc1ccc(N2CCN(C(=O)Cc3csc(NC(=O)Nc4ccccc4OC)n3)CC2)cc1,?,/,?,7.4µM*,/
CN(C)/C=C1/C(=O)N(c2ccc([N+](=O)[O-])cc2)N=C1c1ccccc1,58%,83*,63,64%,34*
